The values that follow come from PubChem BioAssay (EPA / NIEHS).

Inconclusive results are not listed. Some structures have more than one record in an assay (separate samples or runs), and their calls can disagree. Active and inactive are the calls of the source. The calls were made as follows, unless noted: active = hit-call score of the fitted dose curve at least 0.9, where 1 is the maximum; inactive = score below 0.9.

The nature of assay [1]: ATG_NRF2_ARE_CIS: Attagene CIS-FACTORIAL HepG2 Assay for human Nuclear Factor Erythroid 2 Related Factor 2 (NFR2) response to Antioxidant Response Elements (ARE) (AID 2282992). To be noted: HepG2 Attagene ARE/NRF2 reporter, transcription factor activity; actives raise or lower the signal. The method, boiled down:
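Cis-factorial assay: transfected HepG2 reporter library, 24 h dosing, mRNA readout via RT-PCR/CE; DMSO-referenced bidirectional analysis.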

Assay [2] is described as follows: ATG_Oct_MLP_CIS: Attagene CIS-FACTORIAL HepG2 Assay for human Octamer-Binding Transcription Factor (Oct) (AID 2282993). To be noted: HepG2 Attagene cis-factorial Oct reporter, mRNA; actives raise or lower the signal. In a few lines: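 Cells of the HepG2 line express promoter-controlled reporter sequences whose mRNA levels, after 24 h treatment, are measured by RT-PCR and capillary electrophoresis. Increases and decreases are scored relative to DMSO.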

Assay [3] concerns the target Cellular tumor antigen p53 (Homo sapiens) (UniProt P04637). Put plainly: ATG_p53_CIS: Attagene CIS-FACTORIAL HepG2 Assay for human p53 Transcription Factor (AID 2282994). The settings on record: HepG2 p53 cis-element reporter, Attagene mRNA; actives raise or lower the signal. In a few lines: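 Using HepG2 hepatoma cells carrying cis-acting multiplexed reporters, mRNA induction is detected after a 24 h exposure. Gain- and loss-of-signal responses are fitted relative to DMSO-treated cells.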

In assay [4] the target is human Peroxisome Proliferator-activated Receptor delta (PPARd), PPARD (gene 5467) (UniProt Q03181). The assay is described as follows: ATG_PPARd_TRANS: Attagene TRANS-FACTORIAL HepG2 Assay for human Peroxisome Proliferator-activated Receptor delta (PPARd) (AID 2283002; active = hit-call score of the fitted dose curve at least 0.9, where 1 is the maximum). In a few lines:
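Transient HepG2 transfection (multiple GAL4-UAS RTUs, chimeric receptor-Gal4); 24 h dosing; total RNA → oligo(dT) RT → PCR → 6-FAM primer extension → HpaI cut → CE. Positive direction vs DMSO.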

The target of assay [5] is Retinoic acid receptor alpha (Homo sapiens) (UniProt P10276). The assay is described as follows: ATG_RARa_TRANS: Attagene TRANS-FACTORIAL HepG2 Assay for human Retinoic Acid Receptor alpha (RARa) (AID 2283005; active = hit-call score of the fitted dose curve at least 0.9, where 1 is the maximum). In a few lines:
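Reporter transcripts, measured by RT-PCR with fluorescent labeling and capillary electrophoresis after 24 h dosing, reflect activity of an exogenous human RARa–GAL4 fusion in transiently transfected HepG2. Fitted for increase relative to DMSO.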

In assay [6] the target is Nuclear receptor subfamily 1 group I member 2 (Homo sapiens) (UniProt O75469). Put plainly: ATG_PXR_TRANS: Attagene TRANS-FACTORIAL HepG2 Assay for human Pregnane X Receptor (PXR) (AID 2283008; active = hit-call score of the fitted dose curve at least 0.9, where 1 is the maximum). In a few lines: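 Fluorescence intensity of FAM-labelled, HpaI-digested reporter amplicons, separated by capillary electrophoresis, quantifies induction. HepG2 cells with PXR-Gal4 trans-reporter system were exposed 24 h; DMSO defines baseline.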

Assay [7] concerns the target human Retinoic Acid Receptor gamma (RARg), RARG (gene 5916) (UniProt P13631). The assay is described as follows: ATG_RARg_TRANS: Attagene TRANS-FACTORIAL HepG2 Assay for human Retinoic Acid Receptor gamma (RARg) (AID 2283009; active = hit-call score of the fitted dose curve at least 0.9, where 1 is the maximum). The method, boiled down:
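Transient transfection of HepG2 with multi-reporter constructs, then 24 h chemical treatment. Total RNA isolated, reverse-transcribed, PCR-amplified, fluorescently labelled and resolved by capillary electrophoresis; activity scored as mRNA induction versus DMSO.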

In assay [8] the target is human RAR-related Orphan Receptor beta (RORb), RORB (gene 6096) (UniProt Q92753). The assay is described as follows: ATG_RORb_TRANS: Attagene TRANS-FACTORIAL HepG2 Assay for human RAR-related Orphan Receptor beta (RORb) (AID 2283010; active = hit-call score of the fitted dose curve at least 0.9, where 1 is the maximum). In a few lines: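 Readout is reporter-gene mRNA induction, detected as fluorescence after RT-PCR and capillary electrophoresis, fitted for gain of signal against DMSO controls. Transiently transfected HepG2 liver cells carrying GAL4-UAS reporter constructs were treated for 24 hours.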

For assay [9], the target named is Retinoic acid receptor RXR-alpha (Homo sapiens) (UniProt P19793). The assay is described as follows: ATG_RXRa_TRANS: Attagene TRANS-FACTORIAL HepG2 Assay for human Retinoid X Receptor alpha (RXRa) (AID 2283012; active = hit-call score of the fitted dose curve at least 0.9, where 1 is the maximum). In a few lines:
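Transient transfection of human HepG2 with multiple GAL4-UAS reporter constructs; 24 h compound exposure; total RNA isolated, reverse-transcribed, PCR-amplified, 6-FAM labelled, HpaI-cut, resolved by capillary electrophoresis. Positive-direction fit versus DMSO.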

Assay [10] has as its target human Peroxisome Proliferator-activated Receptor alpha (PPARa), PPARA (gene 5465) (UniProt Q07869). The assay is described as follows: ATG_PPARa_TRANS: Attagene TRANS-FACTORIAL HepG2 Assay for human Peroxisome Proliferator-activated Receptor alpha (PPARa) (AID 2283001; active = hit-call score of the fitted dose curve at least 0.9, where 1 is the maximum). The method, boiled down:
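Read-out is fluorescence of reporter cDNA fragments resolved by capillary electrophoresis after RT-PCR. Human HepG2 liver cells carried transfected PPARa-Gal4 chimera and GAL4-UAS reporter units, treated 24 h; activity scored as increase over DMSO.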

For assay [11], the target named is Peroxisome proliferator-activated receptor gamma (Homo sapiens) (UniProt P37231). Put plainly: ATG_PPARg_TRANS: Attagene TRANS-FACTORIAL HepG2 Assay for human Peroxisome Proliferator-activated Receptor-gamma (PPARg) (AID 2283007; active = hit-call score of the fitted dose curve at least 0.9, where 1 is the maximum). In a few lines: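 HepG2 cells transiently transfected with multiplexed GAL4-UAS reporter units and exogenous chimeric NR-Gal4 proteins; reporter mRNA quantified after 24 h compound exposure by RT-PCR, fluorescent labelling, HpaI digestion and capillary electrophoresis; gain-of-signal fitted versus DMSO baseline.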

Assay [12] addresses human RAR-related Orphan Receptor gamma (RORg), RORC (gene 6097) (UniProt P51449). Put plainly: ATG_RORg_TRANS: Attagene TRANS-FACTORIAL HepG2 Assay for human RAR-related Orphan Receptor gamma (RORg) (AID 2283011; active = hit-call score of the fitted dose curve at least 0.9, where 1 is the maximum). The method, boiled down: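 HepG2 cells transiently transfected with GAL4-UAS reporter units and chimeric RORg-Gal4 construct; after 24 h chemical exposure, reporter mRNA measured by RT-PCR with fluorescent capillary electrophoresis, gain of signal fitted against DMSO.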

Assay [13] can be described thus: BSK_3C_TissueFactor: BioMAP Diversity Plus: 3C Assay for Tissue Factor Biomarker Activity (AID 2282997). To be noted: BioMAP 3C HUVEC, tissue factor biomarker readout; actives raise or lower the signal. The method, boiled down:
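HUVEC were treated 24 h, then surface tissue factor measured by ELISA and fitted bidirectionally against DMSO. Parallel SRB total-protein staining assessed overt cytotoxicity at the same time point.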

Assay [14] is described as follows: BSK_3C_uPAR: BioMAP Diversity Plus: 3C Assay for Urokinase-type plasminogen activator receptor (uPAR) Biomarker Activity (AID 2282998). The settings on record: BioMAP 3C HUVEC, uPAR biomarker ELISA; actives raise or lower the signal. In a few lines:
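Endothelial primary cells of human umbilical vein origin received test chemical; 24 h later uPAR was assayed by ELISA. Fitting was bidirectional, DMSO as negative control.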
For orientation: An ELISA detects its analyte on a solid surface through an enzyme-linked reagent.

Assay [15] is described as follows: BSK_3C_VCAM1: BioMAP Diversity Plus: 3C Assay for Vascular cell adhesion molecule 1 (VCAM1) Biomarker Activity (AID 2282999). The settings on record: BioMAP 3C HUVEC, VCAM1 ELISA, cytokine-stimulated; actives raise or lower the signal. The method, boiled down:
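Endothelial cells from human umbilical vein are treated with test chemical. At 24 h, VCAM-1 is measured by ELISA, and responses in either direction are fitted relative to DMSO.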

Assay [16] in a line: BSK_4H_Eotaxin3: BioMAP Diversity Plus: 4H Assay for Eotaxin 3 Biomarker Activity (AID 2283000).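 As to outcome: CCL26 protein level quantified by ELISA in parallel with SRB cytotoxicity check.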 To be noted: primary human endothelial cells (HUVEC); actives raise or lower the signal. The method, boiled down: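 Eotaxin-3 (CCL26) levels were measured by ELISA in HUVEC primary cultures 24 h post-dosing. Gain or loss of signal was fitted in both directions, with DMSO serving as baseline and negative control.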

Read-out in assay [17]: Intercellular Adhesion Molecule 1 (ICAM1), ICAM1 (gene 3383)
The assay is described as follows: BSK_3C_ICAM1: BioMAP Diversity Plus: 3C Assay for Intercellular Adhesion Molecule 1 (ICAM1) Biomarker Activity (AID 2283003). The settings on record: primary human endothelial cells (HUVEC); actives raise or lower the signal. In a few lines: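 ICAM-1 levels measured by ELISA after HUVEC cultures in the 3C system had been dosed for 24 h. Gain or loss of signal relative to DMSO was fitted in both directions.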

Assay [18] addresses human Retinoic Acid Receptor beta (RARb), RARB (gene 5915) (UniProt P10826). Put plainly: ATG_RARb_TRANS: Attagene TRANS-FACTORIAL HepG2 Assay for human Retinoic Acid Receptor beta (AID 2283004; active = hit-call score of the fitted dose curve at least 0.9, where 1 is the maximum). In a few lines: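 HepG2 cells were transiently transfected with GAL4-UAS reporter units that report activity of exogenous chimeric NR-Gal4 proteins, then exposed to compound for 24 h. Reporter mRNA was quantified by RT-PCR with capillary electrophoresis fluorescence, as gain of signal over DMSO.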

Assay [19] can be described thus: BSK_3C_Proliferation: Cell Proliferation Assessment in the BioMAP Diversity Plus: 3C Assay (AID 2283006).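 Also: potency may reflect either rise or fall in cell number versus DMSO.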 To be noted: primary human endothelial cells (HUVEC). In a few lines:
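Read-out is total protein by SRB absorbance at 560 nm, taken as a proxy for relative cell number. Primary human umbilical vein endothelium cultured below confluence was dosed for 48 h, TCA-fixed and SRB-stained; curves were fitted bidirectionally versus DMSO.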

Sequence of Cellular tumor antigen p53 (Homo sapiens) (P04637 whole entry, looked up): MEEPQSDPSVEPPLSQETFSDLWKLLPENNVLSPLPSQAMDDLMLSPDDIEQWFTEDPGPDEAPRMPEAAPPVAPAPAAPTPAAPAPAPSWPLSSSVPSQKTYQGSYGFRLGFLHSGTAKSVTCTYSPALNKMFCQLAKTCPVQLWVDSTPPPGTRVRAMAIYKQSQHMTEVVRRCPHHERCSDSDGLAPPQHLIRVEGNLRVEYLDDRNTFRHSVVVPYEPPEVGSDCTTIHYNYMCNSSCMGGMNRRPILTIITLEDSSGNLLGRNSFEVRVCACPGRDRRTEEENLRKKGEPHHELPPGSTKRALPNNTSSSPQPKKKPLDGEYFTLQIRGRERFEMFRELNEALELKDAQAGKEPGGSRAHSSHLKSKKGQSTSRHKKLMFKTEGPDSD
Sequence of human RAR-related Orphan Receptor beta (RORb), RORB (gene 6096) (Q92753 whole entry, looked up, the tested form may be a part): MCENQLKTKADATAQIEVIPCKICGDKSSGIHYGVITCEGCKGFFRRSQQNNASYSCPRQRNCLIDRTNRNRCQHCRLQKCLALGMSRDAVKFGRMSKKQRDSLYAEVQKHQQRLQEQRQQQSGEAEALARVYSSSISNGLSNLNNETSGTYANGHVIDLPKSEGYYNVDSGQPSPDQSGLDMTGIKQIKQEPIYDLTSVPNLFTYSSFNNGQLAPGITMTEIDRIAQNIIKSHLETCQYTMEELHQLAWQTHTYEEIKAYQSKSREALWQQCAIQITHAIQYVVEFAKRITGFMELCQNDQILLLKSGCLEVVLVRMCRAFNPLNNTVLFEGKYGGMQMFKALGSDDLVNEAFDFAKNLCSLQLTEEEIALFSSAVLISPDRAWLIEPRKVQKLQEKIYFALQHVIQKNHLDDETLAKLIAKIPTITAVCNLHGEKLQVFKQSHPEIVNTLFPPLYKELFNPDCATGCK
Sequence of human RAR-related Orphan Receptor gamma (RORg), RORC (gene 6097) (P51449 whole entry, looked up, the tested form may be a part): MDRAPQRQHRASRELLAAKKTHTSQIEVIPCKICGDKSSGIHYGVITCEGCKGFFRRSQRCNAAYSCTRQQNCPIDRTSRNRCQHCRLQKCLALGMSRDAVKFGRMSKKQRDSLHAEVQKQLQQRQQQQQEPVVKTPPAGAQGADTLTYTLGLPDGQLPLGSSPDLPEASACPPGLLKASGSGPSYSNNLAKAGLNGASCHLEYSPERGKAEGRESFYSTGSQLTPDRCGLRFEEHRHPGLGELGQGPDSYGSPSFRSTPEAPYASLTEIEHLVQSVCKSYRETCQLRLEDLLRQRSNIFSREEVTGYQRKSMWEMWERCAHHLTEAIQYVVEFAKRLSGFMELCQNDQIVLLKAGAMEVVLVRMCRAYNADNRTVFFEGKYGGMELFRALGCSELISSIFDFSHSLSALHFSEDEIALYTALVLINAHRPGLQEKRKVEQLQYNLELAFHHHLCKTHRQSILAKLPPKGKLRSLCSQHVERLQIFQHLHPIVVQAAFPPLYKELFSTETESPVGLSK
Sequence of Retinoic acid receptor RXR-alpha (Homo sapiens) (P19793 whole entry, looked up, the tested form may be a part): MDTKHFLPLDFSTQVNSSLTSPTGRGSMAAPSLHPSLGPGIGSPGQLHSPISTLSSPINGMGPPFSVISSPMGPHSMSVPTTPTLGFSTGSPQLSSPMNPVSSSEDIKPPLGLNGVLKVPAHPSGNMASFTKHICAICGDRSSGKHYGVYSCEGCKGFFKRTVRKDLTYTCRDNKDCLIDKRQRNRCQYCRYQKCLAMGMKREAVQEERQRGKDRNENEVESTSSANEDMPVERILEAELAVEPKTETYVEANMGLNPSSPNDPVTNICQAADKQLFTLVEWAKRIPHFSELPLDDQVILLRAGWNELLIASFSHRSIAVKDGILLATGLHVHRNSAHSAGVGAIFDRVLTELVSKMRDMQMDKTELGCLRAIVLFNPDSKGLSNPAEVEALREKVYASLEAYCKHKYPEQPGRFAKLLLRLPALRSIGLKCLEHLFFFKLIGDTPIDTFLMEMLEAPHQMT
Sequence of Nuclear receptor subfamily 1 group I member 2 (Homo sapiens) (O75469 whole entry, looked up, the tested form may be a part): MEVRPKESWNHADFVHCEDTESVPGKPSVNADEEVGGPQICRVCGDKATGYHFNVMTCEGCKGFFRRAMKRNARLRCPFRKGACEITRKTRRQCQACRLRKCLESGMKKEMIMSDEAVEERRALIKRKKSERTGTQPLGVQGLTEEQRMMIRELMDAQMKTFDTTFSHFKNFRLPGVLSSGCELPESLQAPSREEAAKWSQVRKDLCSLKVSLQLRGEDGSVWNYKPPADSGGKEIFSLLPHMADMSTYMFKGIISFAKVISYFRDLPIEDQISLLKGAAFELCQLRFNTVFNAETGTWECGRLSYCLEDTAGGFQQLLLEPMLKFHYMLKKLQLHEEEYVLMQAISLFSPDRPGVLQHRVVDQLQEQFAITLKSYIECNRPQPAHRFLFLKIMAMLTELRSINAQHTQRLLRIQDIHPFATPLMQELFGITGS
Sequence of human Peroxisome Proliferator-activated Receptor delta (PPARd), PPARD (gene 5467) (Q03181 whole entry, looked up, the tested form may be a part): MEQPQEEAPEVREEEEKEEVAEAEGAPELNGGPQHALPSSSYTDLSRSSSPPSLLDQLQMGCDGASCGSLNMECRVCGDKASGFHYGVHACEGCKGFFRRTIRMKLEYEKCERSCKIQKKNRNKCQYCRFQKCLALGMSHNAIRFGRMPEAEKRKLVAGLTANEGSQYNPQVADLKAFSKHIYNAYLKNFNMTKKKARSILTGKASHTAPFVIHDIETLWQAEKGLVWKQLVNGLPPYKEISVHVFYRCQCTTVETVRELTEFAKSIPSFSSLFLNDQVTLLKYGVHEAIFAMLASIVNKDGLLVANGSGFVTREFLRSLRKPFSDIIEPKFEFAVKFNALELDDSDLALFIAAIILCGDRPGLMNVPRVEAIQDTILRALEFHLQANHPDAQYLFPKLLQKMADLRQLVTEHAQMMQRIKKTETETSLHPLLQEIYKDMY
Sequence of Peroxisome proliferator-activated receptor gamma (Homo sapiens) (P37231 whole entry, looked up, the tested form may be a part): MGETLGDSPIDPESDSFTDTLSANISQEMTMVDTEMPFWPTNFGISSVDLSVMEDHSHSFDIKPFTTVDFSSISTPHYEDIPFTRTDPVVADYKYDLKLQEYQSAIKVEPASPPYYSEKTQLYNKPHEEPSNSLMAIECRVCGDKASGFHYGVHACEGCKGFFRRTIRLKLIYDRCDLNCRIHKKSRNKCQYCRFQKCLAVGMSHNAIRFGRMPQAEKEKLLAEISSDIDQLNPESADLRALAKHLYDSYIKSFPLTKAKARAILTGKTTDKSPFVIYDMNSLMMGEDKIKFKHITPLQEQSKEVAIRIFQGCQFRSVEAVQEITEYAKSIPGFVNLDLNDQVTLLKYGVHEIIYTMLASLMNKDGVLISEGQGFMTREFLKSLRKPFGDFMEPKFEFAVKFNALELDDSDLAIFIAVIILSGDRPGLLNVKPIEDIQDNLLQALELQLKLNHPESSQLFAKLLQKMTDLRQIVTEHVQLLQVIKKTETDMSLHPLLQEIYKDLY
Sequence of human Peroxisome Proliferator-activated Receptor alpha (PPARa), PPARA (gene 5465) (Q07869 whole entry, looked up, the tested form may be a part): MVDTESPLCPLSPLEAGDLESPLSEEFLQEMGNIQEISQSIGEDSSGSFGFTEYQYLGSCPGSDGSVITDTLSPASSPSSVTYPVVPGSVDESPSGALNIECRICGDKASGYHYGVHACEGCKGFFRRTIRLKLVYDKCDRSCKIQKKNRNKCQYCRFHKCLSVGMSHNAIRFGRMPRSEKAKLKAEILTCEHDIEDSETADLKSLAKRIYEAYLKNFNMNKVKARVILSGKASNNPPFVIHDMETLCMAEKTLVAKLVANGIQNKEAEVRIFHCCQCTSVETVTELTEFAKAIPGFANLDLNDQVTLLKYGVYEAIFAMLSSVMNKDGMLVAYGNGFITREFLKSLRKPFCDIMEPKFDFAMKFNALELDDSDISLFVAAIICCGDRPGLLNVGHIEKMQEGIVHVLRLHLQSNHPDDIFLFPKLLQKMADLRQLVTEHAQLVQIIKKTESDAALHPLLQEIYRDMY
Sequence of human Retinoic Acid Receptor gamma (RARg), RARG (gene 5916) (P13631 whole entry, looked up): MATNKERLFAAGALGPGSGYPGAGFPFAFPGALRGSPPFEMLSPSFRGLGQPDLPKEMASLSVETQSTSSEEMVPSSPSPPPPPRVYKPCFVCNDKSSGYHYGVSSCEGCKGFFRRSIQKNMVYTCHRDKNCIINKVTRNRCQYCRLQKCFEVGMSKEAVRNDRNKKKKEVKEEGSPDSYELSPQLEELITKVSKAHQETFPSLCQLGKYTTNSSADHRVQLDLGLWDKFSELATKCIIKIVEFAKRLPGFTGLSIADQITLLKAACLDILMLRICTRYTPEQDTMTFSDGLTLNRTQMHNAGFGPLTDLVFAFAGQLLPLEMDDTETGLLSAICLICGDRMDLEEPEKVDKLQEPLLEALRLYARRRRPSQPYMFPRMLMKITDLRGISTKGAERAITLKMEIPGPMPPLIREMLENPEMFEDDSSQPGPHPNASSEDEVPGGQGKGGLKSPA
Sequence of Retinoic acid receptor alpha (Homo sapiens) (P10276 whole entry, looked up, the tested form may be a part): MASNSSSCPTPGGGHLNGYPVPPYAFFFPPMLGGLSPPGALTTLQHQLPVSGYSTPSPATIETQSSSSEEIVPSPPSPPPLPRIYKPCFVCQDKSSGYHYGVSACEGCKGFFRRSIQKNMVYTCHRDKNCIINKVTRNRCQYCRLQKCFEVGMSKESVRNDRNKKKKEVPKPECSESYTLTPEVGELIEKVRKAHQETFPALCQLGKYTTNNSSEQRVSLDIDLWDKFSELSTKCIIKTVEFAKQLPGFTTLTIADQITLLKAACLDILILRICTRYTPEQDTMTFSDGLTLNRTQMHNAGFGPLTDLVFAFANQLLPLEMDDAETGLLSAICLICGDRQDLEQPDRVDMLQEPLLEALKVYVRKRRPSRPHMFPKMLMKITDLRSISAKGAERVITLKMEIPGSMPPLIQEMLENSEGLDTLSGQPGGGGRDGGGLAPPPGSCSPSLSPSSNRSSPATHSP

Take `CCC[N+](CCC)(CCC)CCC`: the molecule was classed as inactive in assay [1], in assay [2], in [3], in assay [4], in assay [5] and in assay [6]. Also, the molecule was classed as inactive in assay [7], in [8] and in assay [9].
Regarding `Nc1nc(N)nc(Cl)n1`, the molecule was called inactive in assay [1], in assay [2], in assay [3], in assay [10], in [11] and in [7]. Further, the molecule was called inactive in [12].
In the case of `CC(C)=CC1C(C(=O)OCc2cccc(Oc3ccccc3)c2)C1(C)C` (stereo not given), the molecule was called inactive in assay [1], in assay [2], in assay [3], in assay [13], in assay [14] and in [15]. Also, the outcome in assay [16], in assay [4], in assay [17], in assay [18], in assay [5] and in assay [12] was inactive. The AC50 in [19] is 20 µM (active); in [6] it was 9.55 µM (active).
As to `C=CC(=O)NC(C)(C)CC(C)=O`, the molecule was called inactive in assay [1], in assay [2], in assay [3], in [10], in [6] and in assay [8]. Also, in assay [12], the call was inactive.
For the molecule `O=C(O)CC(O)(CC(=O)O)C(=O)O`, the call in [1], in [2], in assay [3], in [4], in [11] and in assay [6] was inactive. The outcome in assay [12] and in [9] was inactive. The AC50 in assay [9] was 5.06 µM (active).
With `CCOP(=S)(OCC)OP(=S)(OCC)OCC`, the result in [1], in [2], in assay [3], in assay [13], in assay [4] and in [8] was inactive. Further, the molecule was classed as inactive in assay [9]. The concentration at half-maximal activity (AC50) in [14] is 34 µM (active); in [15] it was 31.9 µM (active); in assay [16], 35.6 µM (active); in assay [17] it was 36.8 µM (active); in [19] it was 31.6 µM (active); in assay [11], 25.8 µM (active). Moreover, the AC50 in assay [6] is 0.94 µM (active).

As a reminder, the AC50 is the concentration giving half of the maximal activity seen.
